# Data from paper PMC11442847.
# Molecular target: Tubulin alpha-1C chain (UniProt Q9BQE3)
# Assay: cross-link between two proteins; cross-linking mass spectrometry
# Sequence of UniProt Q9BQE3 (Q9BQE3 whole entry): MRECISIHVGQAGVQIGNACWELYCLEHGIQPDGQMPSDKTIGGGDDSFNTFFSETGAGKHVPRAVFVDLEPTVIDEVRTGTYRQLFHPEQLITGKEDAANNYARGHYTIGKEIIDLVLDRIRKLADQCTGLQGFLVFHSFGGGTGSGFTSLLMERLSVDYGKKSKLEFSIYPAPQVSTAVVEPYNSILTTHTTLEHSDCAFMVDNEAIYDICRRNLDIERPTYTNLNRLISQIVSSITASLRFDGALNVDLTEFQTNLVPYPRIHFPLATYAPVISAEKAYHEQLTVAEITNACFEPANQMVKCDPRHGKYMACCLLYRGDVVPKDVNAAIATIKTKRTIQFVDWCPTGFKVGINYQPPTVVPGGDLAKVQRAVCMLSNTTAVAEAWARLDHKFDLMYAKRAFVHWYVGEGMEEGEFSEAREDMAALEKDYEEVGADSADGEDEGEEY
substance,measurement,value
"Tubulin beta chain, P07437",listed as a hit,yes
